LDHA block = qHTS assay for inhibitors of human lactate dehydrogenase; L-lactate dehydrogenase A chain (Homo sapiens), P00338; 0.15% of 480,000 active; activity change, % (values are at about 110 or 230 µM); purified LDHA, NADH/diaphorase-resazurin fluorescence; active compounds read low; in the data active means activity change below about -30%; inconclusive means mostly about -25% to -30%;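 further: plate controls were DMSO wells for no effect and wells without enzyme for full effect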
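Human LDH5 (2 nM) was incubated with 0.06 mM NADH and 0.2 mM pyruvate for 5 min at room temperature in Tris pH 7.4. Remaining NADH was coupled through diaphorase/resazurin, and resorufin fluorescence was read at 0 and 20 min.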
GLP1R ag = qHTS of GLP-1 Receptor Agonists. AID 624172, 2012. Glucagon-like peptide 1 receptor (Homo sapiens), P43220. HEK293 GLP-1R CRE-luciferase, luminescence, 4-6 h; cells express a hypersensitive GLP-1R form. Potency, µM (titrated, usually from 45.6 µM), for inactives: at the top dose activation, actives largely listed as activators. 0.007% of 380,000 active; further: potency means the concentration at half of the fitted maximal effect; % of control where 0% means no effect
Target sequence (P43220 whole entry, looked up): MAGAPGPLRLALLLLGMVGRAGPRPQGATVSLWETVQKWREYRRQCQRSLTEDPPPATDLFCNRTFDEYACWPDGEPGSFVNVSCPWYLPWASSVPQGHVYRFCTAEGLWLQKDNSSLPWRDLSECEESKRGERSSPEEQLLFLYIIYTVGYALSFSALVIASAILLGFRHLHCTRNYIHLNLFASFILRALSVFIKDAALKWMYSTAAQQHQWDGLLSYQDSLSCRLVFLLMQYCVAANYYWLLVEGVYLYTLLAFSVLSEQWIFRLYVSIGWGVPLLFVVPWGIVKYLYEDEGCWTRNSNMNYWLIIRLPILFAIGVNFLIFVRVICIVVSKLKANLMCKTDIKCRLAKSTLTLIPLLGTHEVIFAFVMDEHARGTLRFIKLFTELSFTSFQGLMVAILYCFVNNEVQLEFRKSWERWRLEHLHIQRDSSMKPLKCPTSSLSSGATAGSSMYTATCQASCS
GLP-1R inv ag = qHTS of GLP-1 Receptor Inverse Agonists (Inhibition Mode). 1.6% of 410,000 active. Potency, µM (top dose mostly 38.3 µM), without a hit: at the highest dose activity change, negative = inhibition, hits mostly inhibitors. HEK293 GLP-1R CRE-luciferase, luminescence, 24 h; GLP-1R form is constitutively active. Glucagon-like peptide 1 receptor (Homo sapiens), P43220; further: potency means the concentration at half of the fitted maximal effect; on the % scale 0 is the no-effect control and ±100 the full control effect; nearly all actives have a fitted effect of over 55% in size
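Luminescence readout: a drop in cAMP-driven luciferase signal flags inverse agonism at a constitutively active GLP-1R stably expressed in HEK293. Compound exposure lasted 24 hr at 37 deg C, 5% CO2.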
PTHR1 agonist = qHTS for PTHR1 Agonists: Primary Screen | Parathyroid hormone/parathyroid hormone-related peptide receptor (Homo sapiens), Q03431 | HEK293 GP2 PTHR1 cells, GloSensor cAMP luminescence, 1 h | Potency, µM (doses to about 115 µM), inactives show at the highest dose activation, most hits filed as activators | 0.075% of 410,000 active | AID 743266, 2014; further: potency means the concentration at half of the fitted maximal effect; nearly all actives have a fitted effect of over 55% in size
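HEK-293-derived GP2 cells expressing PTHR1 and a GloSensor cAMP reporter, 3,000/well, plated overnight, given luciferin plus IBMX (each 0.5 mM as added) for 1 h at 37 °C, then compound for 1 h at 37 °C. Luminescence was read after 15 min at room temperature.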
mIDH1 inhibitor = qHTS for Inhibitors of mutant isocitrate dehydrogenase 1 (IDH1): qHTS; Isocitrate dehydrogenase [NADP] cytoplasmic (Homo sapiens), O75874; IDH1-R132H enzyme, NADPH consumption, diaphorase/resazurin fluorescence; Potency, µM (highest dose often 76.6 µM), for the others: at the top dose activity change, negative = inhibition, usual class: inhibitors; 0.093% of 390,000 active; AID 602179, 2012; further: potency means the concentration at half of the fitted maximal effect; on the % scale 0 is the no-effect control and ±100 the full control effect; nearly all actives have a fitted effect of over 65% in size
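IDH1-R132H (0.5 ug/mL dispensed) in pH 7.5 Tris buffer was preincubated 30 min with compound, then given a substrate mix of 0.016 mM NADPH and 2 mM alpha-KG for 80 min at room temperature; remaining NADPH was read by diaphorase/resazurin fluorescence.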
HEK293 tox = qHTS of GLP-1 Receptor Inverse Agonists: Cytotox Screen | HEK293 cAMP-luciferase reporter cells, luminescence, 24 h | 0.13% of 410,000 active | Potency, µM (titrated, usually from 38.3 µM), for inactives: at the highest dose activity change, negative = inhibition, hits mostly inhibitors | AID 624418, 2012;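 further: loss of luciferase light is scored as toxicity; potency means the concentration at half of the fitted maximal effect; on the % scale 0 is the no-effect control and ±100 the full control effect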
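Here, cytotoxicity is scored as loss of luminescence. The MLSMR collection was tested on cells seeded in medium containing 10% Nu serum, with a 24 hr compound exposure preceded by 12 hours of culture.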
Numbers without * were called inactive; i = inactive; ? = inconclusive; . = not tested or not shown; ! = not confirmed by another sample; [ ] = another dose, or the depositor's remark. Shown are actives, neighbours in structure and some others; about 1.7% of the full set was active somewhere. Unless noted, the call rests on the fitted dose curve; in most records, active means well fitted curve in the direction sought with a large enough effect; inconclusive means small, poorly fitted or top-dose-only effect, or another doubt; inactive means no such curve, though single readings can be large; an effect the other way counts as inactive or inconclusive.

SMILES	LDHA block	GLP1R ag	GLP-1R inv ag	PTHR1 agonist	mIDH1 inhibitor	HEK293 tox
CC(=O)c1c(C)[nH]c(C(=O)Nc2ccc(C)c(S(=O)(=O)Nc3ccc(C)cc3C)c2)c1C	0	-2%	2.5µM*	-35%	0%	?
CCOc1ccccc1NS(=O)(=O)c1ccc(-c2coc(C)n2)cc1	5	.	.	.	.	.
Cc1cccc(C)c1OCCOCCN1CCN(C)CC1	-43*!	12%	?	-4%[57.5 µM]	-4%	10%
CCCCCCCCCCCCS(=O)C(CO)CO (stereo unspecified)	37	.	.	.	.	.
COc1ccccc1CN(Cc1nc2ccccc2c(=O)[nH]1)C(=O)Nc1ccc(C)cc1	4	6%	10µM*	-13%	2%	?
COC(=O)c1ccc(NC(=S)NC2CCc3ccccc32)cc1 (stereo unspecified)	-7	10%	10µM*	-11%	3%	?
Cc1nc([N+](=O)[O-])c(Br)n1CC(=O)c1ccc(Cl)cc1	0	-48%	?	-30%	-2%	-18%
CN(CC(=O)Nc1ccc(F)cc1)C(=O)c1cn(-c2ccccc2)nc1-c1cccs1	0	-1%	?	-28%	15%	6%
FC(F)(F)COc1cc(-c2nnc(SCc3ccccc3)n2Cc2ccco2)cc(OCC(F)(F)F)n1	1	13%	10µM*	i	-1%	5%
O=C1c2ccccc2-c2onc3ccc(NCCCn4ccnc4)c1c23	15	19%	-13%	-5%	-13%	13µM*
CC(C)c1ccc(NC(=O)NC(C)c2ccc3c(c2)OCO3)cc1 (stereo unspecified)	-6	-5%	?	-60%	1%	-23%
CCCN(CC(=O)Nc1ccccc1OC)C(=O)c1cc(-c2ccccc2)nn1-c1ccccc1	0	8%	10µM*	-26%	5%	4%
Cc1ccc(NC(=O)C(c2ccc(Cl)cc2Cl)N2CCCC2)cc1 (stereo unspecified)	2	-12%	10µM*	-49%	1%	-7%
Cc1ccc2c(CC(=O)Nc3ccc(S(=O)(=O)N4CCCCC4)cc3)coc2c1	-2	.	?	-22%	4%	-4%
Cc1cc(C)c(OCCOCCN2CCNCC2)c(C)c1	-13	1%	10µM*	-2%	8%	1%
COc1cccc(CN(C)C(c2ccccc2)c2ccccc2)c1OC	2	2%	?	-15%	0%	27%
Cc1cc(Cl)ccc1OCC(=O)N(Cc1ccco1)Cc1ccccc1F	1	.	11µM*	-11%	-1%	7%
C/C(=N\NC(=S)NCc1ccccc1)c1ccc(Cl)s1	-1	16%	-6%	-21%	8%	9%
COc1ccc(CCN(C)Cc2ccc(OC)c(OCc3ccccc3)c2)cc1OC	-18	11%	?	-23%	3%	-24%
O=C(CN1CCN(c2ccccc2)CC1)N1N=CCC1c1ccccc1 (stereo unspecified)	-4	2%	-13%	-25%[57.5 µM]	0%	18%
O=C(CN1CCN(Cc2ccc3c(c2)OCO3)CC1)N1CCc2[nH]c3ccc(F)cc3c2C1	-5	-5%	8.9µM*	i	5%	-18%
CC(C)CCOc1ccc(C(=O)NCC(c2ccco2)N(C)C)cc1 (stereo unspecified)	-4	17%	7.9µM*	i	-5%	-2%
COCCn1c(C)cc(/C=N/n2cnnc2SCc2ccc(Cl)cc2)c1C	-3	.	.	.	.	.
